Source: PubChem (National Center for Advancing Translational Sciences (NCATS))
In the library only some 14% were active in any assay of this set; here they are far more common.
CHX counter: counter-screen hit for Shiga toxin inhibitors, cycloheximide; cell reporter, cycloheximide protein synthesis inhibition counterscreen; max response, %; 300,000 compounds, 12% hits; in the data active = max response mostly above about 13%, no sharp cut-off; inactive = mostly below about 14%; note: read at 38.3 µM for the half of the compounds with a filed dose; 0% is about no effect
LmPK inh: blocks Leishmania mexicana pyruvate kinase activity. purified LmPK, Kinase-Glo ATP luminescence, 1 h. 290,000 compounds, 0.37% hits. Potency, µM (highest dose often 57.5 µM), inactives show top-dose activity change, negative = inhibition, actives largely listed as inhibitors; note: potency is the fitted concentration of half-maximal effect; % is set by controls: 0 for no effect and ±100 for the full control effect
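Screened at intermediate enzyme activity to detect both inhibitors and activators: LmPK at 0.1 nM, with a 0.5 nM enzyme column as activation reference. PEP 0.5 mM, ADP 0.1 mM; ATP detected by luminescence after 1 h.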
Shiga inhibitor: blocks Shiga toxin action in Vero cells. Vero cells, Shiga toxin protein synthesis inhibition reporter. inhibition, % at 38.7 µM. 290,000 compounds, 9.2% hits. AID 2315; in the data active = inhibition mostly above about 28%, no sharp cut-off; inactive = mostly below about 43%; note: 0% is about no effect
FBPA Giardia inh: inhibitors of Giardia lamblia fructose-1,6-bisphosphate aldolase; A8B2U2; 290,000 compounds, 0.71% hits; purified Giardia FBPA; Potency, µM (highest dose often 59.6 µM), for the others: at the highest dose activity, negative = inhibition, hits mostly inhibitors; AID 2451; note: potency is the fitted concentration of half-maximal effect; % is set by controls: 0 for no effect and ±100 for the full control effect; nearly all actives have a fitted effect of over 55% in size
Target sequence (A8B2U2 whole entry, looked up): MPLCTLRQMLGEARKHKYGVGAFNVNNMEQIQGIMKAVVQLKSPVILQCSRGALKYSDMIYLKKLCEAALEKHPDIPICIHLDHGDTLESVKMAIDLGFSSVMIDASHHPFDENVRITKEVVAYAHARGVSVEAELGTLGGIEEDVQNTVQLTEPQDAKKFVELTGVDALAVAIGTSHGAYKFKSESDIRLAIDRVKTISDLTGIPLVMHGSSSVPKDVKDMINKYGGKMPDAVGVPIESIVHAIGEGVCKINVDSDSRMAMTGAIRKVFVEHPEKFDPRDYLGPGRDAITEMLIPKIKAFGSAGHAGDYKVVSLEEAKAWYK
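40 nM FBPA preincubated 10 min at RT with compound (up to 57.5 uM final), then substrate plus GAPDH/TPI/NAD/arsenate coupling and diaphorase/resazurin added. Fluorescence read after 20 min at RT, 525/598 nm.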
NS1 function inh: inhibitors of influenza NS1 protein function; Potency, µM (highest dose often 46.1 µM), without a hit: at the highest dose activity, positive = more growth; 270,000 compounds, 0.4% hits; AID 2326; calls by dose curve; note: potency is the fitted concentration of half-maximal effect; actives are rising curves; nearly all actives have a fitted effect of over 50% in size
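Recovery from NS1-induced slow growth read by OD600 in budding yeast switched to galactose assay medium (pH 6.0, -URA) at 1:100 dilution. Compound 23 nl per well; the matching strain lacking NS1 serves as control.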
* = called active by the depositor; u = inconclusive; x = not tested or not shown; + = active, no number; [ ] = remark or other dose. Unless noted, calls come from the whole dose curve; as a rule, active = well fitted curve in the direction sought with a large enough effect; inconclusive = small, poorly fitted or top-dose-only effect, or another doubt; inactive = no such curve, though single readings can be large; an effect the other way counts as inactive or inconclusive.

SMILES	CHX counter	LmPK inh	Shiga inhibitor	FBPA Giardia inh	NS1 function inh
COC(=O)COc1cccc(NC(=O)c2ccc(C)cc2)c1	-2	-7%	22	x	-27%
Cc1cccc(-c2nnc(SCCC(=O)N3CCOCC3)o2)c1	9	-2%	50	0%	-2%
Cc1cccc(OCC(=O)Nc2cc(C)ccc2O)c1	21*	-6%	30*	-3%	-61%
COc1ccc(NC(=O)Cn2cc(C(C)=O)c3ccccc32)cc1	0	4%	x	7%	-8%
COc1ccc(CNc2oc(COc3ccccc3)nc2C#N)cc1	20*	-3%	40*	-9%	-69%
N/C(=N\OC(=O)/C=C/c1ccccc1)c1ccc(Cl)cc1	16*	-3%	17	1%	-4%
COc1ccc(/C=N/Nc2ccccn2)cc1OC	54*	-4%	94*	-1%	0%
COc1ccc(Br)cc1CNc1ccc(O)cc1	-1	2%	-7	16µM*	4%
CCOC(=O)c1ccc(-c2ccc(-c3cc(=O)oc4cc(OC)c(OC)c(OC)c34)cc2)cc1	7	x	14	-1%	x
COc1ccccc1CCNC(=O)C1CCC(=O)N(Cc2cccc(F)c2)C1 (centres undefined)	20*	-12%	37*	1%	-3%
CN(Cc1cnn(C)c1)C(=O)c1cc(COc2c(F)cccc2F)on1	19*	-1%	46	6%	-6%
CCC(C(=O)NCCN1CCOCC1)n1nc(C)n2c(cc3sccc32)c1=O (centres undefined)	-11	-16%	11	x	-2%
COc1ccc(NC(=O)CSc2nccn2Cc2ccco2)c(OC)c1	25*	-6%	44*	-8%	-1%
CS(=O)(=O)N1CCC2(CCCN(Cc3ccccc3)C2)CC1	x	x	x	6%	x
O=C(/C=C/c1ccccc1)Nc1cc(C(=O)O)cc(C(=O)O)c1	1	2%	-14	6%	x
O=C(Nc1ccncc1)c1cccs1	-3	1%	-8	8%	0%
CCOc1ccc(-c2cc(C(=O)NCCCN3CCOCC3)c3ccccc3n2)cc1	23*	1%	40	x	-8%
CC(=O)N(C)c1ccc(N=Nc2c(C)[nH]n(C(N)=S)c2=O)cc1	39*	-18%	49*	16%	x
Cc1ccc(NC(=S)NCCc2c[nH]c3ccccc23)cc1	15*	1%	18	-4%	-39%
Cc1ccc(-n2c(C)nc3oc4ccccc4c(=O)c3c2=O)cc1	47*	-1%	121*	-5%	8%
Cc1nn(-c2ccccc2)c2sc(C(=O)NC3CC3)cc12	52*	-1%	81*	1%	u
COc1ccc(N2CCN(CC(=O)c3ccc(O)c(C)c3O)CC2)cc1	-1	5%	-8	-5%	-6%
Cc1ccc(OCC(=O)c2ccc3c(c2)CCCC3)cc1C	36*	8%	92*	-2%	8%
Cc1ccc2c(CN(C)Cc3cccc(Cl)c3)cc(=O)oc2c1C	6.4*	0%	33	-4%	-31%
N#C/C(=N\O)c1nc(-c2ccccc2)cs1	-2	-2%	9	10%	-211%
SMILES	CHX counter	LmPK inh	Shiga inhibitor	FBPA Giardia inh	NS1 function inh
COc1ccc(/C=N/NC(=O)c2c(C)nnn2-c2nonc2N)cc1OC	12	-4%	-18	1%	x
COc1cccc(NC(=S)NC(=O)/C=C/c2ccc(F)cc2)c1	8	4%	x	-14%	0%
Cc1nnc(SCC(=O)Nc2ccc(Oc3ccccc3)cc2)n1N	0	-1%	-17	-6%	-5%
COc1ccc(CCNc2oc(COc3ccccc3)nc2C#N)cc1	13	1%	20	-8%	-72%
O=C(NCc1ccccn1)c1coc(=O)c(Br)c1	1	7%	10	20%	15%
COc1ccccc1C(=O)OCC(=O)Nc1ccccc1OC(F)F	14	-2%	-5	1%	-5%
Cc1cc(N2CCCCCC2)nc2ccccc12	19	-4%	12	u	-58%
COc1ccc(C(=O)Nc2cc(OC)nc(OC)n2)cc1	19*	u	53*	3%	-9%
COc1cc(NC(=O)C2CC(c3ccccc3Cl)=NO2)cc(OC)c1OC (centres undefined)	-2	1%	-12	10%	-16%
c1ccc(CSc2nnc(NC3=NCCCCC3)s2)cc1	44*	0%	102*	1%	-33%
CN(C)C(CNC(=O)c1ccc(NC(=O)c2cccs2)cc1)c1ccccc1 (centres undefined)	-4	-3%	5	4%	5%
CC(=O)Nc1ccc(NC(=O)c2cc(C)nn2-c2ccccc2)cc1	-2	0%	0	-1%	-4%
N/C(=N\OC(=O)c1ccc2c(c1)OCO2)c1ccncc1	35*	25µM*	44	2%	-1%
CC1CCCc2sc3nc(NCc4ccco4)n4ncnc4c3c21 (centres undefined)	24*	-1%	55	-14%	-96%
CCn1c(NC(C)=O)c(-c2ccccc2Cl)c(=O)c2ccccc21	-1	3%	-2	10%	-2%
O=C(O)c1ccc(N/N=C/c2cccc(F)c2)cc1	81*	u	69*	0%	-25%
Cn1c(SCc2ccccc2Cl)nc2ccccc21	53*	u	76*	-13%	-58%
CC(C)(C)S(=O)(=O)c1cnc2c(-c3ccsc3)cnn2c1N	49*	-3%	65	3%	x
Oc1ccc(-c2cn3cc(C(F)(F)F)ccc3n2)cc1	10	-25%	18	-22%	-3%
CCCCNC(=O)CSc1nnc(NC(C)=O)s1	-1	1%	52	0%	-1%
Nc1nonc1-n1nnc(C(=O)N/N=C/c2ccccc2F)c1CN1CCc2ccccc21	-1	8%	-7	-7%	-8%
C/C(=C\C(=O)c1ccccc1)NNc1nc2ccccc2s1	44*	4%	110*	1%	27%
O=C(O)c1cccc(-c2ccc(/C=N/NC(=O)C3COc4ccccc4O3)o2)c1 (centres undefined)	56*	1%	+	7%	-5%
CCc1ccc(C(=O)Nc2ccc3c(c2)n(C)c(=O)n3C)cc1	12*	33%	x	-3%	-6%
COc1ccc2c(c1)CCc1c(-c3noc4c3CCc3cc(OC)ccc3-4)noc1-2	x	x	x	x	0%
O=c1c2oc3ccccc3c2[nH]c(=S)n1-c1ccccc1	1	-7%	14	2%	8%
CC(=O)C(/C=N/c1ncc(C(F)(F)F)cc1Cl)=C(\C)O	16	1%	10	2%	x
Cc1ccc(C(=O)N2CCC(C(=O)NC3CCCCCC3)CC2)cc1	28*	2%	56	-10%	-6%
C=CCc1ccccc1OCC(=O)NNC(=S)NCc1ccccc1	-1	-9%	-7	x	u
Cn1c(/C(C#N)=C/c2ccc(O)cc2)nc2ccccc21	50*	-11%	47*	8%	-8%
